This note sets out measurements from the supplement of paper PMC10498489.

The whole screen tested about 2,300 compounds, of which about 330 (14%) showed activity. Only a sample is shown. A number with no mark means an inactive call.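 Rule for the calls: active = median modified Z-score above 1.96; inactive = 1.96 or below.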

In this assay the test system is HepG2 Srxn1-GFP reporter cells (+30 nM CDDO-Me). The assay can be described thus: Srxn1-GFP intensity median modified Z-score relative to plate median; higher = stronger NRF2 / oxidative stress reporter activation, active = hit call of the paper. The note with it: 10 µM; exposure time: 24h. In a few lines: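 Compound at 10 μM was applied with an NRF2 activator at 30 nM to HepG2 Srxn1-GFP BAC reporter cells for 24 h, in DMSO at no more than 0.1%, using three replicate 96-well plates seeded at 20,000 cells per well. Fixed, Hoechst-stained cells were imaged confocally and cytoplasmic GFP was scored for each cell, with images under 100 cells left out. The figure reported is the replicate median of the per-plate modified Z-score of GFP intensity. Scaling relied on 1.4826 × median absolute deviation.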
With `O=c1c(O)c(-c2ccc(O)c(O)c2)oc2c(O)c(O)cc(O)c12` [euspeclibcmpd1684], the “Srxn1-GFP intensity median modified Z-score” value was -0.455. For `C[C@]12CCC3C(CC[C@H]4C[C@@H](O)CC[C@]34C)C1CCC2=O` (stereo not given in full) [euspeclibcmpd2371] the value was -0.083. Turning to `N[C@H](CO)Cc1ccccc1` [euspeclibcmpd1743], the “Srxn1-GFP intensity median modified Z-score” value was -0.578.

Consider `O=[N+]([O-])c1ccc([As](=O)(O)O)cc1` [euspeclibcmpd2468], for which the “Srxn1-GFP intensity median modified Z-score” value was 0.0717. For `O=[N+]([O-])c1cc([As](=O)(O)O)ccc1O` [euspeclibcmpd2449] the value was 14.6 (active).

Take `CC(=O)Nc1cc([As](=O)(O)O)ccc1O` [euspeclibcmpd2446]: the “Srxn1-GFP intensity median modified Z-score” value was 0.0429.

Consider `c1cncc(C2=NCCC2)c1` [euspeclibcmpd2209], for which the “Srxn1-GFP intensity median modified Z-score” value is 0. The result for `COc1ccc(/C=C/c2cc(O)cc(O)c2)cc1` [euspeclibcmpd1373] reads 0.31; that for `COc1cc2c(cc1OC)[C@@]13CCN4CC5=CCOC6CC(=O)N2C1[C@H]6[C@H]5C[C@H]43` (stereo not given in full) [euspeclibcmpd1053], 1.74. Take `C=CCN1CCC23c4c5ccc(O)c4OC2C(=O)CC[C@@]3(O)[C@H]1C5` (stereo not given in full) [euspeclibcmpd455]: the “Srxn1-GFP intensity median modified Z-score” value is -0.148. The result for `CC(Cc1ccc(O)cc1)NCC(O)c1cc(O)cc(O)c1` (stereo not given) [euspeclibcmpd366] reads 0.124; that for `CC(CCc1ccccc1)NC(C)C(O)c1ccc(O)cc1` (stereo not given) [euspeclibcmpd217], 6.08 (active); that for `C[C@@H]([C@H](O)c1ccccc1)N(C)C` [euspeclibcmpd1255], 0.2. For `CC1(C)C(C=C(Cl)Cl)C1C(=O)OC(C#N)c1cccc(Oc2ccccc2)c1` (stereo not given) [euspeclibcmpd1141] the value was -0.358; for `O=C(COc1ccc(Br)cc1Cl)N1CCN(Cc2ccc3c(c2)OCO3)CC1`, 0.363; for `O=C(COc1ccc2ccccc2c1)N1CCN(Cc2ccc3c(c2)OCO3)CC1`, 4.61 (active). As to `C=CCc1ccc2c(c1)OCO2` [euspeclibcmpd1477], the “Srxn1-GFP intensity median modified Z-score” value was -0.318. In the case of `CCOP(=S)(OCC)Oc1nc(Cl)c(Cl)cc1Cl` [euspeclibcmpd1024], the “Srxn1-GFP intensity median modified Z-score” value is 0.883. For `COc1cccc2c1cc([N+](=O)[O-])c1c(C(=O)O)cc3c(c12)OCO3` [euspeclibcmpd2326] the value was 0.769.

Take `COC(C)CC(=O)Nc1ccc([N+](=O)[O-])c(C(F)(F)F)c1` (stereo not given): the “Srxn1-GFP intensity median modified Z-score” value was 1.79. The result for `N=c1ccc(C(N)=O)c[nH]1` [euspeclibcmpd1777] reads 0.117; that for `CN1C2CC[C@@H]1C[C@@H](OC(=O)C(CO)c1ccccc1)C2` (stereo not given in full) [euspeclibcmpd2101], 0.179. The result for `Cc1cc2c(C(C)C)c(O)c(O)c(C=O)c2c(O)c1-c1c(C)cc2c(C(C)C)c(O)c(O)c(C=O)c2c1O` [euspeclibcmpd2093] reads 3.73 (active); that for `Cc1cc2c(C(C)C)c(O)c(O)c(C=O)c2c(O)c1-c1c(C)cc2c(C(C)C)c(O)c(O)c(C=O)c2c1O` [euspeclibcmpd1471], 3.88 (active); that for `CN1C2CCC1CC(OC(=O)C(CO)c1ccccc1)C2` (stereo not given) [euspeclibcmpd2059], -0.875.

For `CC[C@@]1(O)C(=O)OCc2c1cc1n(c2=O)Cc2cc3ccccc3nc2-1` [euspeclibcmpd1447], the “Srxn1-GFP intensity median modified Z-score” value is -0.602. As to `COP(=O)(OC)C(O)C(Cl)(Cl)Cl` (stereo not given) [euspeclibcmpd866], the “Srxn1-GFP intensity median modified Z-score” value is 3.07 (active). With `CCC(COC(=O)c1cc(OC)c(OC)c(OC)c1)(c1ccccc1)N(C)C` (stereo not given) [euspeclibcmpd1183], the “Srxn1-GFP intensity median modified Z-score” value was -0.264. The result for `Oc1ccc2c3c1OC1[C@@H](O)CC[C@@]4(O)[C@@H](C2)N(CC2CCC2)CC[C@]314` (stereo not given in full) [euspeclibcmpd978] reads 0.208; that for `COC(=O)C(c1ccccc1)C1CCCCN1` (stereo not given) [euspeclibcmpd885], -0.181.

Take `CN(C)C(=O)Oc1cccc([N+](C)(C)C)c1` [euspeclibcmpd207]: the “Srxn1-GFP intensity median modified Z-score” value was 0.0711. Take `CC(C)c1cc2c(c(O)c1O)[C@@]1(C(=O)O)CCCC(C)(C)C1CC2` (stereo not given in full) [euspeclibcmpd2302]: the “Srxn1-GFP intensity median modified Z-score” value is 5.33 (active). As for `c1ccc2c(c1)Nc1ccccc1S2` [euspeclibcmpd928], the “Srxn1-GFP intensity median modified Z-score” value is 0.0728. Take `NCCc1c[nH]c2ccccc12` [euspeclibcmpd1506]: the “Srxn1-GFP intensity median modified Z-score” value is -0.231. For `S=C=NCc1ccccc1` [euspeclibcmpd1105] the value was 100 (active); for `NNCc1ccccc1` [euspeclibcmpd1327], 0.32. The result for `CC(=O)c1c(O)cc(C)oc1=O` [euspeclibcmpd1006] reads 15.5 (active); that for `CN(C)C1C(=O)C(C(N)=O)C(=O)[C@@]2(O)C(=O)C3C(=O)c4c(O)ccc(Cl)c4[C@@](C)(O)[C@H]3C[C@@H]12` (stereo not given in full) [euspeclibcmpd61], 0.0407; that for `NCC(CC(=O)O)c1ccc(Cl)cc1` (stereo not given) [euspeclibcmpd593], -0.2.

As to `CN(C)C1C(=O)C(C(N)=O)C(=O)[C@@]2(O)C(=O)C3C(=O)c4c(O)cccc4[C@@](C)(O)[C@H]3C[C@@H]12` (stereo not given in full) [euspeclibcmpd288], the “Srxn1-GFP intensity median modified Z-score” value was 0.167. The result for `C=C(C)[C@@H]1[C@H]2OC(=O)[C@@H]1[C@]1(O)C[C@H]3O[C@]34C(=O)O[C@H]2[C@]14C` [euspeclibcmpd1351] reads 17.9 (active); that for `CC(C)(O)[C@@H]1[C@H]2OC(=O)[C@@H]1[C@]1(O)C[C@H]3O[C@]34C(=O)O[C@H]2[C@]14C` [euspeclibcmpd1439], -0.455. For `CCC(C)C(=O)O[C@@H]1C[C@@]2(C)[C@H](c3ccoc3)OC(=O)CC23OC2(C)OC34[C@H](OC(=O)C(C)C)[C@@]3(O)[C@@H](OC(=O)C5(C)OC5C)[C@@]5(C)C[C@]3(O)[C@@](C)([C@H]5CC(=O)OC)C14O2` (stereo not given in full) [euspeclibcmpd1627] the value was 0.307.

`COc1c2c(cc3c1OCO3)CC[N+](C)=C2` [euspeclibcmpd2418]: the “Srxn1-GFP intensity median modified Z-score” value is 0.209. The result for `CNCC(=O)c1ccc(O)c(O)c1` [euspeclibcmpd922] reads -1.16; that for `CCC1(CC)C(=O)NC(=O)NC1=O` [euspeclibcmpd2126], 0.302; that for `CC1=NCCc2c1[nH]c1cc(O)ccc21` [euspeclibcmpd2357], 7.71 (active).

On to `COc1ccc2c3c([nH]c2c1)C(C)=NCC3` [euspeclibcmpd2276], for which the “Srxn1-GFP intensity median modified Z-score” value was 66 (active).

As to `Cl[C@H]1[C@H](Cl)[C@@H](Cl)[C@@H](Cl)[C@H](Cl)[C@H]1Cl` [euspeclibcmpd969], the “Srxn1-GFP intensity median modified Z-score” value is 0.0503. The result for `CC1C(=O)O[C@@H]2O[C@]3(C)CC[C@H]4[C@H](C)CC[C@@H]1[C@@]24OO3` (stereo not given in full) [euspeclibcmpd1110] reads 0.987. For the molecule `CC(=O)O[C@@H]1C2CC[C@@H]3C1(C[C@@H](O)[C@@]1(O)[C@@H](C[C@H](O)C1(C)C)[C@]3(C)O)C[C@@]2(C)O` (stereo not given in full) [euspeclibcmpd2325], the “Srxn1-GFP intensity median modified Z-score” value was -0.506. For `CC(C)(C#N)O[C@@H]1O[C@H](CO)[C@@H](O)[C@H](O)[C@H]1O` [euspeclibcmpd1356] the value was 0.0487. Consider `CC1C[C@H](C)C[C@H]([C@H](O)CC2CC(=O)NC(=O)C2)C1=O` (stereo not given in full) [euspeclibcmpd437], for which the “Srxn1-GFP intensity median modified Z-score” value is -0.201. The result for `C=C[C@H]1C[N@]2CC[C@H]1C[C@@H]2[C@H](O)c1ccnc2ccccc12` [euspeclibcmpd2140] reads 0.321; that for `Cc1nc(=N)c(CNC(=O)N(CCCl)N=O)c[nH]1` [euspeclibcmpd1167], -0.0324; that for `N=C(N)NN` [euspeclibcmpd930], -0.0849. On to `CC[C@H]1CN2CCc3cc(OC)c(OC)cc3C2C[C@@H]1CC1NCCc2cc(OC)c(OC)cc21` (stereo not given in full) [euspeclibcmpd109], for which the “Srxn1-GFP intensity median modified Z-score” value was -1.21.

Turning to `CC(C)CC1C(=O)N2CCC[C@H]2[C@@]2(O)O[C@](NC(=O)C3=CC4c5cccc6[nH]c(Br)c(c56)CC4N(C)C3)(C(C)C)C(=O)N12` (stereo not given in full) [euspeclibcmpd39], the “Srxn1-GFP intensity median modified Z-score” value is 23.2 (active).

With `CN1CC(C(=O)N[C@]2(C)O[C@@]3(O)[C@@H]4CCCN4C(=O)C(Cc4ccccc4)N3C2=O)C[C@@H]2c3cccc4[nH]cc(c34)C[C@H]21` (stereo not given in full) [euspeclibcmpd97], the “Srxn1-GFP intensity median modified Z-score” value was -0.0377. For the molecule `CC[C@@H](CO)NC(=O)C1=CC2c3cccc4c3c(cn4C)C[C@H]2N(C)C1` (stereo not given in full) [euspeclibcmpd522], the “Srxn1-GFP intensity median modified Z-score” value was -0.363. For `CCC(CO)NC(=O)C1=CC2c3cccc4[nH]cc(c34)CC2N(C)C1` (stereo not given) [euspeclibcmpd1928], the “Srxn1-GFP intensity median modified Z-score” value was -0.0083. For `CC(CO)NC(=O)C1=CC2c3cccc4[nH]cc(c34)CC2N(C)C1` (stereo not given) [euspeclibcmpd113], the “Srxn1-GFP intensity median modified Z-score” value was 0.556. The result for `CN1CC(C(=O)N[C@]2(C)O[C@@]3(O)C4CCCN4C(=O)C(Cc4ccccc4)N3C2=O)=CC2c3cccc4[nH]cc(c34)CC21` (stereo not given in full) [euspeclibcmpd823] reads 113 (active). The result for `CC(NC(C)(C)C)C(=O)c1cccc(Cl)c1` (stereo not given) [euspeclibcmpd657] reads -0.376; that for `CC(=O)Oc1ccc(/C=C/c2cc(OC(C)=O)cc(OC(C)=O)c2)cc1` [euspeclibcmpd1618], 1.59; that for `CC(=O)NC1CCSC1=O` (stereo not given) [euspeclibcmpd1125], 0.231. `CCOP(=S)(OCC)Oc1cc(C)nc(C(C)C)n1` [euspeclibcmpd706]: the “Srxn1-GFP intensity median modified Z-score” value was -0.234. Take `C=CCc1cc(OC)c2c(c1OC)OCO2` [euspeclibcmpd1480]: the “Srxn1-GFP intensity median modified Z-score” value is -0.404. On to `N=c1cc[nH]cc1` [euspeclibcmpd895], for which the “Srxn1-GFP intensity median modified Z-score” value is -0.471. The result for `Cc1cc(C(C#N)c2ccc(Cl)cc2)c(Cl)cc1NC(=O)c1cc(I)cc(I)c1O` (stereo not given) [euspeclibcmpd694] reads 9.76 (active).
